The source of these data is PubChem BioAssay.

Activity calls are given as the source filed them.

In test [1] the test system is PRMT1 (protein arginine N-methyltransferase 1). Put plainly: PRMT1 binders on small-molecule microarrays, primary screen, biochemical, small-molecule microarray, 635 nm fluorescence (AID 1088).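 Note: binding of Prmt1 protein to compounds spotted on small-molecule microarray slides.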 As to conditions: small-molecule microarray binding, higher = more signal.
Test [2] in a line: yeast growth modulation, basal conditions, primary screen, YJM789 clinical isolate, OD600, 24 h (AID 1089).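 Note: growth of clinical yeast isolate S. cerevisiae YJM 789 seeded 1000 cells per well; test concentration not given here.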 As to conditions: S. cerevisiae YJM789 growth, higher = more signal, called active from +8 up or from −8 down.
Test [3] in a line: fission yeast growth modulation, primary screen, strain 972, OD600, 24 h, no modulator (AID 1090).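 Note: basal condition with compound alone and no growth modifier present; test concentration not given here.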 As to conditions: S. pombe 972 growth, higher = more signal, called active from +8 up or from −8 down.
The nature of test [4]: S. cerevisiae growth modulation with rapamycin, primary screen, strain BY4716, OD600, 96 h (AID 1091). Note: test concentration not given here. Particulars: higher = more signal, called active from +8 up or from −8 down.
Test [5] has as its target Torsin-1A-interacting protein 2 (Homo sapiens) (UniProt Q8NFQ8). The test can be described thus: LULL1 binders on small-molecule microarray, primary screen, cell lysate, human LULL1 lysate, 635/667 nm fluorescence (AID 1092).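 Note: probe is lysate of COS7 cells overexpressing human LULL1; score merges per-feature 667 nm fluorescence with signal-to-noise.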 Particulars: hLULL1 lysate binding, 635 nm fluorescence, higher = more signal.
Test [6] can be described thus: E. coli growth modulation, two-sided OD650, primary screen, E. coli filamentation project, strain DRC41, 24 h (AID 1093).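 Note: MC1000 strain lacking acrAB efflux and sulA so SOS filamentation is blocked; test concentration not given here.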 Particulars: OD650, 24 h, higher = more signal, called active from +8 up or from −8 down.
A short description of test [7]: small-molecule microarray binders of probe aLefty2, primary screen, biochemical, biotinylated probe, 635/667 nm fluorescence (AID 1094).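 Note: score merges spot fluorescence near 667 nm with spot signal-to-noise ratio.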 As to conditions: higher = more signal.
Test [8] concerns Noggin (protein binding on small-molecule microarray). The test can be described thus: Noggin binders on small-molecule microarray, primary screen, biochemical, 635/667 nm fluorescence (AID 1095).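 Note: score merges 667 nm feature fluorescence with signal to noise over triplicate slides.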 As to conditions: 635 nm fluorescence, higher = more signal.
In test [9] the target is Neurogenic locus notch homolog protein 3 (Homo sapiens) (UniProt Q9UM47). The test can be described thus: NOTCH3 binders on small-molecule microarray, primary screen, biochemical, 635/667 nm fluorescence (AID 1096). Particulars: NOTCH3 binding, 635 nm fluorescence, higher = more signal.
Chain of Neurogenic locus notch homolog protein 3 (Homo sapiens) (Q9UM47 whole entry, looked up): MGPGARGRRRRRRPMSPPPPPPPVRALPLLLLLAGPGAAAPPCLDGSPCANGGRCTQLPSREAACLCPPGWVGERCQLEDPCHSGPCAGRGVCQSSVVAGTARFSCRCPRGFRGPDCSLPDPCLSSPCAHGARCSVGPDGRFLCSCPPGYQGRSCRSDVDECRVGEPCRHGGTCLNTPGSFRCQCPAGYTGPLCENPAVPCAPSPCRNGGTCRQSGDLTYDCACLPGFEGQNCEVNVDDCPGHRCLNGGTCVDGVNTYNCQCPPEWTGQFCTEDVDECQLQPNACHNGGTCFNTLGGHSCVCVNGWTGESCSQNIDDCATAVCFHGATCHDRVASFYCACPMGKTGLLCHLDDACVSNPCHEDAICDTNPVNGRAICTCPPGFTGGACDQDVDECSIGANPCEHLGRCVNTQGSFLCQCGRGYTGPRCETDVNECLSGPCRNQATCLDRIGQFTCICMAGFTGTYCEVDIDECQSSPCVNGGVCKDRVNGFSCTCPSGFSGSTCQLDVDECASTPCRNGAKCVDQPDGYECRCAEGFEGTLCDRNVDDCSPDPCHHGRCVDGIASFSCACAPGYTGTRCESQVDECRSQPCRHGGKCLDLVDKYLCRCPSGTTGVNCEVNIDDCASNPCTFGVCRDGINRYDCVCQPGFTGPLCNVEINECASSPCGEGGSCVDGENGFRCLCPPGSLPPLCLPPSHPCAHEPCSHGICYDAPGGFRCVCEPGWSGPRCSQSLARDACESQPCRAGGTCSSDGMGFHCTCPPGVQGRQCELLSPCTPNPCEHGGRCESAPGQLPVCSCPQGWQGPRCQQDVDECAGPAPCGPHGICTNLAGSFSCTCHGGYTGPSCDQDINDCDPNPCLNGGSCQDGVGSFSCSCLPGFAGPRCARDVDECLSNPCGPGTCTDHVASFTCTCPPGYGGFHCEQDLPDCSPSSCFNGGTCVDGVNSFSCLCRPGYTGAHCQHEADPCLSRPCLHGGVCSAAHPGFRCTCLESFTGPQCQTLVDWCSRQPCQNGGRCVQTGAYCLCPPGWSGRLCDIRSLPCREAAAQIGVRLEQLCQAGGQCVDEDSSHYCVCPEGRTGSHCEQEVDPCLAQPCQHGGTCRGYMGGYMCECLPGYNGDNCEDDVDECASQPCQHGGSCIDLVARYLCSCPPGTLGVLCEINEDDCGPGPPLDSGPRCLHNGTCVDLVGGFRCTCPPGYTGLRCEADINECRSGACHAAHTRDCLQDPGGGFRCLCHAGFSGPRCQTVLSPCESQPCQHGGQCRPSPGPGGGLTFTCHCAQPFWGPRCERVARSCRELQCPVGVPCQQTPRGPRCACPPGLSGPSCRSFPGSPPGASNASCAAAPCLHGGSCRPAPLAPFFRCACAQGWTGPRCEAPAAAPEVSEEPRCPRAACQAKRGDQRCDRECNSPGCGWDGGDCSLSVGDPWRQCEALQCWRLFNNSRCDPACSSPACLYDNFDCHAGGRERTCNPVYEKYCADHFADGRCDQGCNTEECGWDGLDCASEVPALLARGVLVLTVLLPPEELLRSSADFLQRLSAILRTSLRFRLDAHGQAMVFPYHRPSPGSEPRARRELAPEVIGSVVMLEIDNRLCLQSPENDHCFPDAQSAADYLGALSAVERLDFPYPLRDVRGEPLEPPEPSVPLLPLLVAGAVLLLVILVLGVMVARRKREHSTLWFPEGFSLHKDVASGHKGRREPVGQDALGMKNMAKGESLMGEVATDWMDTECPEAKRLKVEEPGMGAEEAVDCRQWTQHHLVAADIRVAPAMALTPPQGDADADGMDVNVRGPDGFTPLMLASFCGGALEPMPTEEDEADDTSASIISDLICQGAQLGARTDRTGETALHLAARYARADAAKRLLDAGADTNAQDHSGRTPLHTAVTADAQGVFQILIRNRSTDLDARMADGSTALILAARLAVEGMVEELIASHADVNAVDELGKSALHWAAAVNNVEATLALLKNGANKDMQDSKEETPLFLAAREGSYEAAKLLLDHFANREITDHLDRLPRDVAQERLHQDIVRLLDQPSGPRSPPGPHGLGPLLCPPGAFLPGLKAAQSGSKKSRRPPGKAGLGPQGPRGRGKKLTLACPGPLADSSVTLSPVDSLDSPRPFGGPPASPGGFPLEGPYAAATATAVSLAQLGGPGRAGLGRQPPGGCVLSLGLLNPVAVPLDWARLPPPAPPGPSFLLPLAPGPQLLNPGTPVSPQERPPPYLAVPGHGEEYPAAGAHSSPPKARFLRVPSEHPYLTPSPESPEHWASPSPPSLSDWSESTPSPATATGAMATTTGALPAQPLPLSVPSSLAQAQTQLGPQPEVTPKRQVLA
A short description of test [10]: small-molecule microarray binders of probe aEGFR, primary screen, biochemical, biotinylated probe, 635/667 nm fluorescence (AID 1097).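 Note: probe is a biotinylated anti-EGFR antibody binding compounds printed on slides; score combines fluorescence near 667 nm and signal to noise of each spot.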 As to conditions: higher = more signal.
For test [11], the system named is Plasmodium falciparum Sir2 (PF13_0152, Sir2A). Put plainly: pfSir2 binders on small-molecule microarrays, primary screen, biochemical, small-molecule microarray, 635 nm fluorescence (AID 1098).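 Note: score merges spot fluorescence intensity with its signal-to-noise ratio.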 Particulars: small-molecule microarray binding, fluorescence 635 nm; higher = more signal.
A short description of test [12]: small-molecule microarray binders of probe aDKK1, primary screen, biochemical, biotinylated probe, 635/667 nm fluorescence (AID 1099).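 Note: score merges 667nm spot fluorescence with signal to noise across triplicate slides; reference of the scale not given here.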 Particulars: higher = more signal.
The nature of test [13]: small-molecule microarray binders of probe aCHRDL2, primary screen, biochemical, biotinylated probe, 635/667 nm fluorescence (AID 1100). Particulars: higher = more signal.
Test [14] in a line: splicing luciferase reporter signal modulators, primary screen, spliceosome inhibition project, cell-based, HEK293, splice +/- reporter (AID 1101).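 Note: HEK293 cells carrying a splicing-competent luciferase reporter gene; test concentration not given here.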 As to conditions: luminescence, 24 h, higher = more signal, called active from +8 up or from −8 down. On the technique in general: A reporter such as luciferase makes a cellular process visible.
Test [15] addresses Fibroblast growth factor 10 (Homo sapiens) (UniProt O15520). The test can be described thus: FGF10 binders on small-molecule microarrays, primary screen, biochemical, small-molecule microarray, 635 nm fluorescence (AID 1102). Particulars: FGF10 binding, fluorescence 635 nm, higher = more signal.
In test [16] the test system is glycogen synthase kinase-3 (GSK3A per assay name; protocol says GSK3B). Put plainly: GSK3 binders on small-molecule microarrays, primary screen, biochemical, small-molecule microarray, 635 nm fluorescence, GSK3A (AID 1103). Note: the record names both GSK3A and GSK3B. As to conditions: small-molecule microarray binding, fluorescence 635 nm; higher = more signal.
For test [17], the target named is Epidermal growth factor receptor (Homo sapiens) (UniProt P00533). The test can be described thus: EGFR binders on small-molecule microarrays, primary screen, biochemical, small-molecule microarray, 635 nm fluorescence (AID 1104).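 Note: score merges 667 nm emission intensity with spot signal to noise over triplicate slides.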 As to conditions: EGFR binding, higher = more signal.
Chain of Epidermal growth factor receptor (Homo sapiens) (P00533 whole entry, looked up): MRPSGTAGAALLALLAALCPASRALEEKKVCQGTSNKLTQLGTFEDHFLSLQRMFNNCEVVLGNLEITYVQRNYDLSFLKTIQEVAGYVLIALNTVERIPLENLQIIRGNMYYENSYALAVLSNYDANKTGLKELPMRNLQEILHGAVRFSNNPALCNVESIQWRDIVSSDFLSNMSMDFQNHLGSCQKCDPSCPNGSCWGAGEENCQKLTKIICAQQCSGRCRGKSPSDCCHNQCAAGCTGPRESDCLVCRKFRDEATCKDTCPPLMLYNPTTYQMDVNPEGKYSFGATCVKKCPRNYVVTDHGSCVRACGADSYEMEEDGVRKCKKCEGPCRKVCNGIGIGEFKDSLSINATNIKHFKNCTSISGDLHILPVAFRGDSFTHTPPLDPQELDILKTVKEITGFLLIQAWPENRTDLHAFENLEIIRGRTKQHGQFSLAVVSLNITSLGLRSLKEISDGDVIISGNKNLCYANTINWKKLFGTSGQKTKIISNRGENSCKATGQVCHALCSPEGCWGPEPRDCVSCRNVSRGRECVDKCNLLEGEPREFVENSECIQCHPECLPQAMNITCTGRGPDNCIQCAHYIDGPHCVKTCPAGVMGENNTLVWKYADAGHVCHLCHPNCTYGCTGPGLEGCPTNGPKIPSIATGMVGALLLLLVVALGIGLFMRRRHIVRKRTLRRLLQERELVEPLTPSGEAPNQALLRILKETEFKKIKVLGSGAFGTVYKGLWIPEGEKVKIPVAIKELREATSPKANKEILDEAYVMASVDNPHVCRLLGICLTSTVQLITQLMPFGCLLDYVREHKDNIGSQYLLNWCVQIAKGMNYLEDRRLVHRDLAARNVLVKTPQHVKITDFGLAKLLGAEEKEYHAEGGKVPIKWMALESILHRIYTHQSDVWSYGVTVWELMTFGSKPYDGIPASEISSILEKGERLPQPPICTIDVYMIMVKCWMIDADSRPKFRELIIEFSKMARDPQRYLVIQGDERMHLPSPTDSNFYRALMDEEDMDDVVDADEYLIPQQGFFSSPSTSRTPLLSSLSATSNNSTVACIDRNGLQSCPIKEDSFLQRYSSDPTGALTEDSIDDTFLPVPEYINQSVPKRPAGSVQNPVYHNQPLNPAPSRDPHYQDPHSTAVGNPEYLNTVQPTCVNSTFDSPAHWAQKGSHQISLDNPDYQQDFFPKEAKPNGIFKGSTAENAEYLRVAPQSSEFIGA
Test [18] deals with Follistatin-related protein 3 (Homo sapiens) (UniProt O95633). Put plainly: FSTL3 binders on small-molecule microarrays, primary screen, biochemical, small-molecule microarray, 635 nm fluorescence (AID 1105).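 Note: score merges emission near 667 nm and signal to noise per printed spot across three slides.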 Particulars: FSTL3 binding, higher = more signal.
Chain of Follistatin-related protein 3 (Homo sapiens) (O95633 whole entry, looked up): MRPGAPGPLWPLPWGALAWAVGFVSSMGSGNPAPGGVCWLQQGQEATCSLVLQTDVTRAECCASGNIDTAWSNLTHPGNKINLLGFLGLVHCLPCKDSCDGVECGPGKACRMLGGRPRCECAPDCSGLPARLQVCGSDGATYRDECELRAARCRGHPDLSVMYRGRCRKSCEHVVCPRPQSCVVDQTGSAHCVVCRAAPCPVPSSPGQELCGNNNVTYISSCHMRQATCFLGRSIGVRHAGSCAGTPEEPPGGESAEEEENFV
Test [19] deals with Dickkopf-related protein 1 (Homo sapiens) (UniProt O94907). The test can be described thus: DKK1 binders on small-molecule microarrays, primary screen, biochemical, small-molecule microarray, 635 nm fluorescence scan (AID 1106).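 Note: score merges emission near 667 nm with signal to noise over three replicate slides.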 Particulars: DKK1 binding, higher = more signal.
Chain of Dickkopf-related protein 1 (Homo sapiens) (O94907 whole entry, looked up): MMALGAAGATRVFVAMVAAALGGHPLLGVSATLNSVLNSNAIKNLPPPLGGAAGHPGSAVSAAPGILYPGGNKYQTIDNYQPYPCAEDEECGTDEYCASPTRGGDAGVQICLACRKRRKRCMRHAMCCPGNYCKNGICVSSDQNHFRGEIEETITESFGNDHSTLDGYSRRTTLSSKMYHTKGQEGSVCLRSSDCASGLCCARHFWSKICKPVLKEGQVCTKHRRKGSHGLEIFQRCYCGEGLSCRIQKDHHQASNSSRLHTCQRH
Test [20] has as its system Inhibin beta A chain (activin A). Put plainly: INHBA (activin A) binders on microarrays, primary screen, biochemical, small-molecule microarray, 635 nm fluorescence scan (AID 1107).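 Note: mouse activin A protein probed at 4.33 µg/mL on printed slides; score merges bound-protein fluorescence near 667 nm with spot signal-to-noise.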 As to conditions: small-molecule microarray binding, higher = more signal.

Chain of Torsin-1A-interacting protein 2 (Homo sapiens) (Q8NFQ8 whole entry, looked up): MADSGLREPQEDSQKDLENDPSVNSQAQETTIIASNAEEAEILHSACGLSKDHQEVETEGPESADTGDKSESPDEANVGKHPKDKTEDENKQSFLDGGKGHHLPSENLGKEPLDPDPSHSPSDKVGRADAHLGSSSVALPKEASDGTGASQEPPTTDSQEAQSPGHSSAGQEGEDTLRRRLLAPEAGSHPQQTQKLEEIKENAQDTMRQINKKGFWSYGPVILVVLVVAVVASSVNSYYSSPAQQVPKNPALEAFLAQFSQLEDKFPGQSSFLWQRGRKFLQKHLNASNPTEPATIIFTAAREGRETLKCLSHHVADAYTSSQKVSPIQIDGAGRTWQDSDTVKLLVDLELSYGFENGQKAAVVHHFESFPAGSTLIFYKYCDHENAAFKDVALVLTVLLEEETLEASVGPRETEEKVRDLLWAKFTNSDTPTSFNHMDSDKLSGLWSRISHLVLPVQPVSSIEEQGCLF
Chain of Fibroblast growth factor 10 (Homo sapiens) (O15520 whole entry, looked up): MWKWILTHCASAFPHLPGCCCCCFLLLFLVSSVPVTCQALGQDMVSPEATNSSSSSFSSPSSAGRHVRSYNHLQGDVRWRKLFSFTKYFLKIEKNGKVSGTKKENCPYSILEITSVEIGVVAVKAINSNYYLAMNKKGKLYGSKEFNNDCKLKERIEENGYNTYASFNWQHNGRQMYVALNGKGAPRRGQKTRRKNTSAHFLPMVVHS

With `Cc1ccc(S[C@]2(C(=O)NCCN3CCOCC3)CC(=O)N(C3CCCCC3)[C@@H]2c2ccc(CO)cc2I)cc1`, the composite z-score is 1.53 in [1]; 3.23 in test [5]; -0.0512 in test [7]; 0.824 in test [8]; 1.07 in [9]; -0.313 in [10]. The composite z-score was 0.567 in test [11]; -0.69 in test [12]; -0.13 in test [13]; 1.29 in [15]; 1.19 in test [16]; 0.0803 in test [17]. Also, the values for the composite z-score in [18], in test [19] and in [20] were 1.19, -0.0675 and 0.714, respectively. In addition, the z-score in [2] is -0.376 (inactive); in test [3] it was 0.174 (inactive); in [4], 1.28 (inactive); in test [6] it was -0.385 (inactive); in test [14] it was -0.341 (inactive).
For the compound `N#Cc1ccc(C(O)C2C=CC3C(=O)NC(=O)C3N2Nc2ccccn2)cc1` (stereo not given), the composite z-score is 0.312 in [1]; 1.4 in [5]; -0.147 in test [7]; -0.14 in [8]; -0.124 in test [9]; -0.0594 in [10]. Besides, the composite z-score is 0.348 in [11]; -0.164 in test [12]; 0.425 in test [13]; 0.0221 in test [15]; 0.137 in [16]; 0.362 in test [17]. Further, the composite z-score is -0.193 in [18], 0.0057 in test [19] and 0.921 in test [20]. Besides, the z-score in [2] is -1.4 (inactive); in test [3], 0.811 (inactive); in test [4] it was -0.657 (inactive); in test [6] it was -0.195 (inactive); in test [14] it was -0.785 (inactive).
Take `COc1ccc([Si](C)(C)[C@H]2[C@H](CCO)O[C@@]3(C(=O)N(Cc4ccccc4)c4ccc(N(C=O)c5ccccc5)cc43)[C@@H]2C)cc1`: the composite z-score in test [1] is 1.57; in test [5], 1.65; in [7], -0.182; in [8], 0.513; in [9] it was 1.09; in test [10], -0.0121. Also, the composite z-score is 0.638 in test [11]; 0.0036 in test [12]; -0.19 in test [13]; 0.651 in test [15]; -0.273 in test [16]; 0.0677 in test [17]. Further, the composite z-score worked out at 0.618 in [18], 0.167 in test [19] and 0.2 in [20]. Also, the z-score in [2] was -0.347 (inactive); in [3], 1.08 (inactive); in test [4], 20.3 (active); in test [6] it was 0.773 (inactive); in [14] it was -0.663 (inactive).
Regarding `CCN(CC)c1ccc(N2CC=CC34O[C@@H]5C=CCOC(=O)[C@@H]5[C@H]3C(=O)N(CCO)[C@@H]4C2=O)cc1` (stereo not given in full), the composite z-score in test [1] is -0.503; in test [5] it was 0.174; in test [7], -0.0041; in test [8] it was -1.35; in test [9], -0.373; in [10], -0.334. In addition, the composite z-score was 1.47 in [11]; -0.0117 in [12]; 0.54 in test [13]; -0.938 in test [15]; -0.562 in test [16]; -1.66 in test [17]. Further, the composite z-score in test [18] is -0.952; in test [19], -1.51; in test [20] it was -0.292. Further, the z-score in [2] was 0.907 (inactive); in test [3] it was -1.02 (inactive); in test [4] it was -0.108 (inactive); in test [6] it was 1.47 (inactive); in test [14] it was 0.0206 (inactive).
`CCCCC(=C=CC[C@@H](O)c1ccc(OCCO)cc1)C[C@@H](O)c1ccccn1`: the composite z-score was 1.02 in [1]; 1.18 in test [5]; -0.0825 in [7]; 0.888 in [8]; 0.409 in test [9]; -0.0787 in [10]. In addition, the composite z-score in test [11] is 0.381; in [12] it was -0.0087; in test [13] it was -0.162; in test [15] it was 0.279; in test [16], 0.382; in test [17], -0.123. Moreover, the values for the composite z-score in test [18], in [19] and in [20] were 0.588, 0.414 and 0.981, respectively. The z-score was -0.374 (inactive) in test [2]; -1.07 (inactive) in test [3]; -0.689 (inactive) in [4]; 0.774 (inactive) in test [6]; 0.0171 (inactive) in test [14].
